Data taken from PubChem BioAssay AID2501 (Southern Research Specialized Biocontainment Screening …, 2010).
The whole screen tested about 2,200 compounds, of which about 1,200 (55%) were called active. The limit is not given here; nearly all actives have IC50 up to about 92 µM. The set was probably picked from earlier hits. The list shows a part of the results.

experiment: counter assay for TAg ATPase ADP read-out – biochemical, ADP-Hunter, fluorescence, counter-screen (AID 2501); conditions: series mostly up to 100 µM;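 also: purified T antigen ATPase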

Row | SMILES | IC50
1 | CCN(CC)C(=O)c1cc([N+](=O)[O-])cc2c1-c1ccc([N+](=O)[O-])cc1C2=C(C#N)C#N | inactive
2 | Cc1c(Cl)cccc1NC(=S)N(CCN(C)C)C(C)c1ccco1 (stereo unspecified) | inactive
3 | CCOc1cc(NS(=O)(=O)c2ccc(NC(C)=O)cc2)c(OCC)cc1NC(=O)c1cccs1 | 7.08 µM (active)
4 | C=Cc1ccc2c(c1)OCCOCCOCCOCCOCCO2 | inactive
5 | COc1cccc2c(N/N=C/c3ccc(O)c(O)c3)cc(C)nc12 | 10.2 µM (active)
6 | O=c1c2ccccc2sn1-c1cc(S(=O)(=O)N2CCOCC2)ccc1N1CCCC1 | 12.5 µM (active)
7 | Cc1c(Br)c(=O)oc2c(Br)c(O)c(O)cc12 | 25.2 µM (active)
8 | CCCC(=O)O[C@]1(C(=O)CO)CC[C@H]2[C@@H]3CCC4=CC(=O)CC[C@]4(C)[C@H]3[C@@H](O)C[C@@]21C | inactive
9 | CCNc1ccc(N=Nc2c(C)n(C)n(-c3ccccc3)c2=O)cc1 | 3.42 µM (active)
10 | N#Cc1c(Nc2ccccc2C(F)(F)F)s[nH]c1=O | inactive
11 | O=c1cc(CN2CCN(Cc3ccc(F)cc3)C(CCO)C2)[nH]c2ccccc12 (stereo unspecified) | inactive
12 | O=C(C[n+]1ccccc1)N/N=C/c1ccc(O)cc1 | 3.04 µM (active)
13 | N#C/C(=C\c1ccc(O)c([N+](=O)[O-])c1)C(=O)NCc1ccccc1 | inactive
14 | CC(C)NC(=O)C1CCN(C2CCN(Cc3ccc4cccc(F)c4n3)CC2)CC1 | inactive
15 | O=c1[nH][nH]c(=S)n1C1CCCCC1 | inactive
16 | COc1cc(-c2nc(=S)[nH][nH]2)cc(OC)c1OC | 10.7 µM (active)
17 | CCOc1cc(/C=C2\C(=O)ON=C2c2ccccc2)cc(Br)c1O | inactive
18 | O=C(Nc1ccon1)c1cc2ccccc2oc1=O | inactive
19 | COC(=O)CSc1nnc(CNc2ccc(OC)cc2)n1C | 19.3 µM (active)
20 | CN(C)c1ccc(/C=C/c2cc[n+]([O-])cc2)cc1 | 5.15 µM (active)
21 | Cc1cccc(/C(N)=N/OC(=O)N2c3ccccc3Sc3ccccc32)c1 | 79.6 µM (active)
22 | COc1cc(/C=C2\SC(=Nc3ccc(Cl)c(C(=O)O)c3)NC2=O)c(Br)c(Br)c1O | 3.98 µM (active)
23 | Cc1[nH]nc2c1C(C(C)c1ccccc1)C(C#N)=C(N)O2 (stereo unspecified) | inactive
24 | O=S(=O)(Nc1cc(Sc2cccc3cccnc23)c(O)c2ccccc12)c1ccc(F)cc1 | inactive
25 | Cc1cccc(NC(=S)N2CCCN(c3ncccc3[N+](=O)[O-])CC2)c1 | inactive
26 | C/C(=N\NC(=O)c1csc(C)c1C)c1ccc(C)s1 | inactive

Row | SMILES | IC50
27 | CC(C)(C)c1cc(C(=O)N/N=C/c2ccc(O)cc2)n(-c2ccccc2)n1 | 61.4 µM (active)
28 | CC(=O)Nc1nnc(SCc2cccc(F)c2)s1 | inactive
29 | CCOc1ccc(OCCC(=O)OCC(=O)Nc2cc(OCC)c(N3CCOCC3)cc2OCC)cc1 | 8.04 µM (active)
30 | CC(C)N1CC(C(=O)O)CC1=O (stereo unspecified) | inactive
31 | Cc1ccc(-n2nnnc2C(Cl)(Cl)c2nnnn2-c2ccc(C)cc2)cc1 | inactive
32 | CC1=NN(c2nc(-c3ccccc3)cs2)C(=O)C1 | 56 µM (active)
33 | Cc1ccccc1/C=C/C(=O)c1ccc([N+](=O)[O-])o1 | inactive
34 | CCOC(=O)CNc1c(-c2ccc(O)cc2)nc2ccc(Cl)cn12 | 2.95 µM (active)
35 | COc1ccc(CC(=O)N/N=C(\C)CC(=O)Nc2ccc(N(C)C)cc2)cc1OC | 3.9 µM (active)
36 | CCn1c(/C=C/c2c(C)[nH]c3ccccc23)nc2ccccc2c1=O | inactive
37 | CCCC1Nc2ccc(C(=O)O)cc2C2C=CCC12 (stereo unspecified) | inactive
38 | Cc1ccc(NC(=O)COc2ccc(/C(N)=N/O)cc2)cc1C | 29.6 µM (active)
39 | CC1(c2ccccc2)NC(=O)N(CC(=O)Nc2ccc(S(=O)(=O)Nc3ncccn3)cc2)C1=O (stereo unspecified) | inactive
40 | Cc1c(NC(=O)COC(=O)COc2ccc(Nc3ccccc3)cc2)c(=O)n(-c2ccccc2)n1C | 8.78 µM (active)
41 | Cc1c(CCC(=O)NCCCC(=O)O)c(=O)oc2cc3oc4c(c3cc12)CCCC4 | inactive
42 | O=S(=O)(c1ccc(NC(=S)N/N=C/c2ccc(O)c(O)c2)cc1)N1CCOCC1 | 5.94 µM (active)
43 | CCOC(=O)CC(=O)CSc1nc(N)c(C#N)c(-c2ccc(Cl)cc2)c1C#N | inactive
44 | CCOc1cc(NC2CS(=O)(=O)CC2O)c(OCC)cc1NC(=O)c1ccccc1 (stereo unspecified) | 4.18 µM (active)
45 | COCCCNC(=S)N/N=C/c1ccc(O)cc1O | 6.62 µM (active)
46 | NC(=O)c1sc2nnc(-c3ccccc3)c(-c3ccccc3)c2c1N | inactive
47 | O=C(CCC1CCCCC1)Nc1ccccc1C(=O)N1CCOCC1 | inactive
48 | COC(=O)/C=C/C(=O)Nc1ccc(O)c(Cl)c1 | 6.19 µM (active)
49 | CCOC(=O)CNc1c(-c2ccc(O)cc2)nc2ccccn12 | 4.76 µM (active)
50 | Cc1cnc(C(=O)Nc2ccc(S(=O)(=O)NCC(C)C)cc2)cn1 | inactive
51 | CN(C)C=NC1=NN(c2cccc(C(F)(F)F)c2)CC1 | 5.93 µM (active)
